Compounds with a hit are over-represented: about 3% of the library has one in this group of screens.
HIF-2a inh: inhibitors of HIF-2a; 786-0 RCC cells HIF-2a reporter, luciferase luminescence, overnight; inhibition, % at 18.8 µM; 0.72% of 360,000 active;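 active means inhibition of the luminescence signal of 40% or more relative to plate controls, in a single-dose primary screen at 18.75 µM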
Peg3 prom inh-1: Peg3 promoter activity inhibition; HeLa PEG-Prom luciferase reporter, luminescence, overnight; 1.7% of 360,000 active; inhibition, % at 20 µM;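 active means inhibition of at least 50% at 20 µM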
EBV LMP1 NFkB: Epstein-Barr LMP1 NF-kappaB reporter inhibition; LMP1-induced NF-kappaB luciferase reporter cells, luminescence; inhibition, % at 12.5 µM; 0.69% of 350,000 active; AID 504558; in the data active means inhibition above about 41%; inconclusive means no clear call, values can overlap the other calls
KKLEB cytotox: counter-screen for CF NF-kB inhibitors: cytotoxicity; activity change (cytotoxicity), % at 5 µM; KKLEB CF airway cells viability, ATPlite luminescence, overnight; hits give low values; cells stimulated with P. aeruginosa culture filtrate; 0.36% of 360,000 active;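 active means corrected activity change at or below -50% at 5 µM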
MITF TRPM1 inh: MITF TRPM1 promoter inhibition in SK-MEL-5 cells. SK-MEL-5 TRPM1 promoter luciferase, 24 h. inhibition, % at 12.5 µM. 0.83% of 330,000 active. AID 488899;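 active means mean inhibition across replicates of 60% or more, whatever share of single replicates reaches that level; inconclusive means some that reach 60%, reason not given; inactive means mean inhibition across replicates below 60%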
CF NFkB inh: inhibitors of cystic fibrosis induced NF-kB | KKLEB NF-kB-GFP reporter, PAF-induced, GFP fluorescence overnight | inhibition, % at 5 µM | 0.86% of 360,000 active | AID 588850;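 active means at least 50% inhibition at 5 µM, scaled per plate between neutral and stimulator controls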;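 further: PAF is a Pseudomonas aeruginosa culture filtrate used as stimulus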
Peg3 prom inh-2: confirmation of Peg3 promoter inhibitors | shares compounds with Peg3 prom inh-1 | HeLa PEG-Prom luciferase reporter, luminescence, overnight | inhibition, % at 20 µM | 84% of 1,300 active;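 active means at 20 µM dose, 40% or more inhibition averaged across four replicates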
Numbers stand for hits; 0 = inactive; ? = inconclusive; - = not tested or not shown.

SMILES	HIF-2a inh	Peg3 prom inh-1	EBV LMP1 NFkB	KKLEB cytotox	MITF TRPM1 inh	CF NFkB inh	Peg3 prom inh-2
CCC(C)[C@H](NS(=O)(=O)c1ccc(F)cc1Br)C(=O)OC (some centres not stated)	0	0	0	0	0	0	-
O=c1c2ccccc2sc2nc(CCl)nn12	0	103.5	0	0	0	0	93.3
CNc1nc(NCCOc2ccccc2Cl)c2sccc2n1	0	0	-	0	-	0	-
COc1cccc(S(=O)(=O)N(C)C[C@@H]2OCc3cn(nn3)CCCC(=O)N([C@@H](C)CO)C[C@H]2C)c1	0	0	0	0	-	0	-
COc1ccc2nc(NC(=O)Nc3ccccc3)sc2c1	0	0	0	0	0	0	-
CCCCN(C)C(=O)c1ccc(Nc2nc(C(N)CCc3ccccc3)cs2)nc1 (configuration not stated)	0	60.7	-	0	-	0	82.9
C/C(=N\N=C(N)N)c1ccc(Cl)cc1Cl	0	71	0	0	0	0	73
Cn1ncc2c(N3CCN(c4ccccc4F)CC3)ncnc21	0	0	0	0	0	0	-
Nc1ncnc2c1ncn2[C@@H]1O[C@H](CO)[C@@H](O)[C@H]1O	0	0	0	0	0	0	-
CN(Cc1cccc(F)c1)C(=O)CN1CCN(S(=O)(=O)c2ccc3c(c2)OCCCO3)CC1	0	0	0	0	0	0	-
CCN(CC)CCNC(=O)c1ccc(NC(=O)c2cccc(S(=O)(=O)N(C)C3CCCCC3)c2)cc1	0	83	0	0	73	0	89
O=S(=O)(c1cccc(F)c1)N1CCN(c2nc(-c3cccnc3)nc3ccccc23)CC1	0	53.2	0	0	0	0	54.7
N#Cc1ccc(C2CC(OCCF)=CC(=O)O2)cc1 (configuration not stated)	0	-	-	-	-	-	-
OCC1OC(n2ccc3c(NO)ncnc32)C(O)C1O (configuration not stated)	0	100.2	79.8	-91.6	95.2	86.4	97.8
O=C(Cc1ccccc1)N/N=C/c1cc(Br)cs1	0	0	0	0	0	0	-
COc1ccc(C(=O)Nc2nnc(-c3ccco3)s2)cc1	0	63.2	0	0	0	0	0
CCNC(=O)c1c(NC(=O)c2cc(-c3cc(C)ccc3O)n[nH]2)sc2c1CCCC2	0	59.5	0	0	0	0	0
COc1cc(C(=O)N2CCCC(c3cc(C(=O)NCc4ccc(F)cc4)no3)C2)cc(OC)c1C (configuration not stated)	0	0	-	0	-	0	-
Nc1ccc(C(=O)N/N=C/c2sc(N3CCOCC3)nc2-c2ccccc2)cc1	0	0	0	0	0	0	-
N#Cc1cccc(NC(=O)c2cc(C3CCCCN3S(=O)(=O)c3ccccc3)on2)c1 (configuration not stated)	0	0	-	0	-	0	-
O=C(N/N=C/C=C/c1ccccc1[N+](=O)[O-])c1cccs1	0	0	0	0	0	0	-
Cc1c(OCC(=O)NC2CC(C)(C)NC(C)(C)C2)ccc2c3c(c(=O)oc12)CCC3	0	0	0	0	0	0	-
Cc1ccc(-c2nc(C(Cl)Cl)c3ccccc3n2)cc1	0	111.1	0	0	0	0	99.3
COc1cccc(-c2sc3ccc(OC)cc3c2-c2ccc(OCCN(C)C)cc2)c1	0	100.0	0	0	0	0	70.7
Nc1c(C(=O)Nc2nc3ccccc3s2)sc2nc(-c3cccs3)ccc12	0	95	0	0	?	0	64
Cn1c2ccc(F)cc2c2ncn(Cc3ccccn3)c(=O)c21	0	0	0	0	0	0	-
O=c1cc(-c2ccc(O)cc2)oc2ccc3ccccc3c12	72.1	66.9	0	-61.4	83.1	0	74.7
